Results taken from PubChem BioAssay (NCATS).
Several values for one entry are separate records, joined by “and”; a condition that tells them apart may be missing. Identical values can stand only once. Entries after “also recorded” stand apart in the source; their conditions may differ. Results filed as inconclusive are left out. Where a call stands in place of a potency, no number is given. Activity calls are given as the source filed them. Unless noted, calls follow the shape of the full dose curve.

How the values were obtained:
[1] = Cytotoxicity counterscreen for inhibitors of SARS-CoV-2 cell entry (AID 1645845); also: nearly all actives have a fitted effect of over 50% in size
Outline: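 48 h compound treatment (after 1 h preincubation), HEK293-ACE2 cells, 37 C/5% CO2; ATP luminescence endpoint; normalized to cell wells and media blanks.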

[2] = Primary qHTS to identify inhibitors of SARS-CoV-2 cell entry (AID 1645846); also: nearly all actives have a fitted effect of over 45% in size; also: potency is read from the fitted curve at half-maximal effect
Outline: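 HEK293-ACE2 (Expi293F, stable hACE2), 1500 cells/well, o/n 37C; cpd 23 nL pin, 1 h; MLV-PP w/ SARS-CoV-2-S (Wuhan-Hu-1, Δ19 C-term); 48 h 37C; Bright-Glo luminescence; normalized vs S-PP and bald PP.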

Papain (Carica papaya) = Papain (Carica papaya) (UniProt P00784); test: Primary qHTS assay for inhibitors of the protease papain (AID 1645873; active = well fitted curve in the direction sought with a large enough effect; an effect the other way counts as inactive or inconclusive;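 also: papain turnover of Z-FR-AMC read as the AMC fluorescence gain over 10 min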)
Sequence of Papain (Carica papaya) (P00784 whole entry, looked up, the tested form may be a part): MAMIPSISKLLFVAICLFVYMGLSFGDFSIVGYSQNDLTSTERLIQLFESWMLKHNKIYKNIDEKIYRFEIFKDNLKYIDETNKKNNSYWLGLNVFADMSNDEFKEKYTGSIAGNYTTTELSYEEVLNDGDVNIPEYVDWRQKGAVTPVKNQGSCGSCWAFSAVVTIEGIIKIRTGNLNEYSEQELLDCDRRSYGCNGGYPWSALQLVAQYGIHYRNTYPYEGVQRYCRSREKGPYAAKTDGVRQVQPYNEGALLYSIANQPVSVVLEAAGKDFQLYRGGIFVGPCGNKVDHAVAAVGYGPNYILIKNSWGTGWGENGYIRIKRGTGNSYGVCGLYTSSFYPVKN

[3] = Primary qHTS for inhibitors of nuclear receptor binding SET domain protein 2 (NSD2) in an isogenic RCH-ACV NSD2 p.E1099K mutant (9B) (AID 1645876; active = well fitted curve in the direction sought with a large enough effect; an effect the other way counts as inactive or inconclusive; also: nearly all actives have a fitted effect of over 70% in size)
[4] = Primary qHTS for inhibitors of nuclear receptor binding SET domain protein 2 (NSD2) in an RCH-ACV wild type WT cells (2C) (AID 1645877; active = well fitted curve in the direction sought with a large enough effect; an effect the other way counts as inactive or inconclusive; also: nearly all actives have a fitted effect of over 70% in size)
[5] = activity change, negative = inhibition: at 57.1 µM (top of the series) unless noted

O=C(O)CCC(=O)O
Potency [1]: inactive
Potency [2, 5]: inactive

CO/N=C(/C(=O)N[C@@H]1C(=O)N2C(C(=O)[O-])=C(C[n+]3ccn4ncccc43)CS[C@H]12)c1nsc(N)n1
Potency [1]: inactive
Potency [2, 5]: inactive

Nc1ccc(S(=O)(=O)Nc2ccc(Cl)nn2)cc1
Potency [1]: inactive
Potency [2, 5]: inactive

CC(C)[C@H](N)C(=O)OCCOCn1cnc2c(=O)[nH]c(N)nc21
Potency [1]: inactive
activity change, negative = inhibition [2, 5]: -28.1%

C=CCc1ccc(O)c(OC)c1
Potency [1]: inactive
Potency [2, 5]: inactive

Nc1nc(N)nc(-c2cc(Cl)ccc2Cl)n1
Potency [1]: inactive
Potency [2, 5]: inactive

NS(=O)(=O)c1cc2c(cc1Cl)NC(C(Cl)Cl)NS2(=O)=O (stereo not drawn)
Potency [1]: inactive
activity change, negative = inhibition [2, 5]: -2.02% and -6.06%

Cc1ccccc1C(=O)N1CC/C(=N\OS(=O)(=O)O)c2ccc(Cl)cc21
Potency [1]: inactive
Potency [2, 5]: inactive

CN1CCN2c3ncccc3Cc3ccccc3C2C1 (stereo not drawn)
Potency [1]: inactive
activity change, negative = inhibition [2, 5]: -27.6% and -19.2%

CCO[C@H](Cc1ccc(OCCc2ccc(OS(C)(=O)=O)cc2)cc1)C(=O)O
Potency [1]: inactive
Potency [2, 5]: inactive

CC1CC(OC(=O)c2ccccc2O)CC(C)(C)C1 (stereo not drawn)
Potency [1]: inactive
Potency [2, 5]: inactive

S=P(N1CC1)(N1CC1)N1CC1
Potency [1]: inactive
activity change, negative = inhibition [2, 5]: 4.21%

COc1cccc(OC)c1C(=O)N[C@@H]1C(=O)N2[C@@H]1SC(C)(C)[C@@H]2C(=O)O
Potency [1]: inactive
activity change, negative = inhibition [2, 5]: -19.9%

CCN(CC)CC#CCOC(=O)C(O)(c1ccccc1)C1CCCCC1 (stereo not drawn)
Potency [1]: inactive
activity change, negative = inhibition [2, 5]: -28.2%

CC(C)CN(C[C@@H](O)[C@H](Cc1ccccc1)NC(=O)O[C@H]1CO[C@H]2OCC[C@H]21)S(=O)(=O)c1ccc(N)cc1
Potency [1]: inactive
Potency [2, 5]: inactive

O=C(Oc1ccccc1C(=O)O)c1ccccc1O
Potency [1]: inactive
activity change, negative = inhibition [2, 5]: -27.2%

CC(=O)Nc1ccc(CC(=O)O)cc1
Potency [1]: inactive
Potency [2, 5]: inactive

Cn1nnc2c(C(N)=O)ncn2c1=O
Potency [1]: inactive
activity change, negative = inhibition [2, 5]: -15.9% and -14.8%

CC1(C)O[C@@H]2C[C@H]3[C@@H]4CCC5=CC(=O)C=C[C@]5(C)[C@@H]4[C@@H](O)C[C@]3(C)[C@]2(C(=O)CO)O1
Potency [1]: inactive
Potency [2, 5]: inactive

CC(C)(C)NCC(O)c1cc(O)cc(O)c1 (stereo not drawn)
Potency [1]: inactive
Potency [2, 5]: inactive

O=C(O)c1cc(O)c(O)c(O)c1
Potency [1]: inactive
Potency [2, 5]: inactive

CCN1CC(CCN2CCOCC2)C(c2ccccc2)(c2ccccc2)C1=O (stereo not drawn)
Potency [1]: inactive
activity change, negative = inhibition [2, 5]: -22.6%

O=C(Oc1ccccc1)c1ccccc1O
Potency [1]: inactive
Potency [2, 5]: inactive

CCn1ccc(NS(=O)(=O)c2ccc(N)cc2)nc1=O
Potency [1]: inactive
Potency [2, 5]: inactive

O=C(O)CNC(=O)c1ccccc1
Potency [1]: inactive
Potency [2, 5]: inactive

O=C(O)CCCC[C@@H]1SC[C@@H]2NC(=O)N[C@@H]21
Potency [1]: inactive
Potency [2, 5]: inactive

NS(=O)(=O)c1cc2c(cc1C(F)(F)F)NC(Cc1ccccc1)NS2(=O)=O (stereo not drawn)
Potency [1]: inactive
Potency [2, 5]: inactive

CN1C[C@@H]2C[C@H]1CN2c1cc2c(cc1F)c(=O)c(C(=O)O)cn2C1CC1
Potency [1]: inactive
activity change, negative = inhibition [2, 5]: -27.1% [at 27.1 µM]

CN1C(CSCC(F)(F)F)Nc2cc(Cl)c(S(N)(=O)=O)cc2S1(=O)=O (stereo not drawn)
Potency [1]: inactive
activity change, negative = inhibition [2, 5]: -21.3%

CN(C)CCOc1ccc(/C(=C(/CCCl)c2ccccc2)c2ccccc2)cc1
Potency [1]: inactive
Potency [2, 5]: 15.8 µM (active) and 20 µM (active)

Cc1cc(OI)c(C(C)C)cc1-c1cc(C(C)C)c(OI)cc1C
Potency [1]: inactive
Potency [2, 5]: inactive

CC(C)(C(=O)c1cccnc1)c1cccnc1
Potency [1]: inactive
Potency [2, 5]: inactive

COc1ccc2cc1Oc1cc3c(cc1OC)CC[N+](C)(C)[C@H]3Cc1ccc(cc1)Oc1c(OC)c(OC)cc3c1[C@@H](C2)[N+](C)(C)CC3
Potency [1]: inactive
Potency [2, 5]: inactive

CC(=O)[C@@]1(O)CC[C@H]2[C@@H]3C[C@H](C)C4=CC(=O)C=C[C@]4(C)[C@@]3(F)[C@@H](O)C[C@@]21C
Potency [1]: inactive
activity change, negative = inhibition [2, 5]: 1.04%

C[C@H](NC(CCc1ccccc1)C(=O)O)C(=O)N1CCC[C@H]1C(=O)O (stereo partly drawn)
Potency [1]: inactive
Potency [2, 5]: inactive

Clc1cccc(Cl)c1NC1=NCCN1
Potency [1]: inactive
Potency [2, 5]: inactive

CC(=O)OCC(COC(C)=O)OC(C)=O
Potency [1]: inactive
activity change, negative = inhibition [2, 5]: 0.643%

CC(=O)[C@H]1CC[C@H]2[C@@H]3C=CC4=CC(=O)CC[C@@]4(C)[C@@H]3CC[C@]12C
Potency [1]: inactive
activity change, negative = inhibition [2, 5]: -10.8%

CC(=O)OCC(=O)[C@@]1(O)CC[C@H]2[C@@H]3CCC4=CC(=O)CC[C@]4(C)[C@H]3C(=O)C[C@@]21C
Potency [1]: inactive
activity change, negative = inhibition [2, 5]: -2.62% and -39.8%

O=C(O)C(S)C(S)C(=O)O (stereo not drawn)
Potency [1]: inactive
Potency [2, 5]: inactive

CCCCCCCCCCCCCCCCO
Potency [1]: inactive
activity change, negative = inhibition [2, 5]: -7.94%

CC(=O)OC(C)C[N+](C)(C)C (stereo not drawn)
Potency [1]: inactive
Potency [2, 5]: inactive

NS(=O)(=O)c1cc2c(cc1Cl)NC(CC1CCCC1)NS2(=O)=O (stereo not drawn)
Potency [1]: inactive
Potency [2, 5]: inactive

CN1C(=O)OC(C)(C)C1=O
Potency [1]: inactive
Potency [2, 5]: inactive

O=C(O)CSCC(=O)NC1CCSC1=O (stereo not drawn)
Potency [1]: inactive
Potency [2, 5]: inactive
activity change, negative = inhibition [2, 5]: -0.451%

COc1ccc2[nH]cc(CCNC(C)=O)c2c1
Potency [1]: inactive
Potency [2, 5]: inactive
activity change, negative = inhibition [2, 5]: -6.18%

Nc1ccc(S(N)(=O)=O)cc1
Potency [1]: inactive
Potency [2, 5]: inactive
activity change, negative = inhibition [2, 5]: -17.3%

C[C@]12C=CC(=O)C=C1CC[C@@H]1[C@@H]2C(=O)C[C@@]2(C)[C@H]1CC[C@]2(O)C(=O)CO
Potency [1]: inactive
Potency [2, 5]: inactive
activity change, negative = inhibition [2, 5]: -11.4%

COc1ccc(C(=O)CC(=O)c2ccc(C(C)(C)C)cc2)cc1
Potency [1]: inactive
Potency [2, 5]: inactive
activity change, negative = inhibition [2, 5]: -3.57%

CC(=O)NCCCS(=O)(=O)O
Potency [1]: inactive
activity change, negative = inhibition ([2]; SARS-CoV-2 pseudovirus cell entry assay, luminescence, at 27.1 µM (top of the series)): 1.79%
activity change, negative = inhibition ([2]; SARS-CoV-2 pseudovirus cell entry assay, luminescence, at 57.1 µM (top of the series)): -6.89%

CN1C(C(=O)Nc2ccccn2)=C(O)c2ccccc2S1(=O)=O
Potency [1]: inactive
Potency [2, 5]: inactive
activity change, negative = inhibition [2, 5]: -89.8%

C[C@@H](CN1CC(=O)NC(=O)C1)N1CC(=O)NC(=O)C1
Potency [1]: inactive
Potency [2, 5]: inactive
activity change, negative = inhibition [2, 5]: -20%

CCCCCN(C)CCC(O)(P(=O)(O)O)P(=O)(O)O
outcome [1]: inactive [at 11.3 µM]; also recorded: inactive [at 5.25 µM]
activity change, negative = inhibition ([2]; SARS-CoV-2 pseudovirus cell entry assay, luminescence, at 5.25 µM (top of the series)): -11.4%
activity change, negative = inhibition ([2]; SARS-CoV-2 pseudovirus cell entry assay, luminescence, at 11.3 µM (top of the series)): -30.6%
outcome (Papain (Carica papaya)): inactive

CNC[C@H](O)c1cccc(O)c1
Potency [1]: inactive
Potency [2, 5]: inactive
activity change, negative = inhibition [2, 5]: 1.11%

Cc1cccc(C)c1NC(=O)c1cc(S(N)(=O)=O)c(Cl)cc1O
Potency [1]: inactive
activity change, negative = inhibition [2, 5]: -7.8%

NC(=O)c1cnccn1
Potency [1]: inactive
Potency [2, 5]: inactive
activity change, negative = inhibition [2, 5]: -28%

Nc1cc(C(Cl)=C(Cl)Cl)c(S(N)(=O)=O)cc1S(N)(=O)=O
Potency [1]: inactive
Potency [2, 5]: inactive
activity change, negative = inhibition [2, 5]: -25%

Nc1ccn(C[C@@H](CO)OCP(=O)(O)O)c(=O)n1
activity change, negative = cytotoxicity [1]: 2.99% [at 0.702 µM] (inactive) and 4.32% [at 11.3 µM] (inactive)
activity change, negative = viability loss [3]: -0.956% [at 9.23 µM] (inactive)
activity change, negative = cell killing [4]: -8.19% [at 9.23 µM] (inactive)

Nc1ncnc2c1ncn2[C@@H]1O[C@H](CO)[C@@H](O)[C@H]1O
Potency [1]: inactive
Potency [2, 5]: inactive
activity change, negative = inhibition [2, 5]: -8.35%
